The supplement of paper PMC6555819

What was measured:
Experiment in all cases: PBM binding z-score (relative to random genomic background probes); higher = stronger binding; sequences stand for … in GC…GCGATTGACAGCGTAGAATGAAGG
[1] = tested on: RARb homodimer (NR concentration 270 nM)
Summary of the method: (§1)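 For binding z-scores, the reference was random background probes on custom Agilent 4×180K protein-binding microarrays. These arrays were incubated 1 h with ligand-free nuclear receptor dimers in PBS pH 7.4, 2% milk, 0.02% Triton X-100, 1 mM DTT, 0.2 mg/mL BSA and 0.4 mg/ml salmon testes DNA. Fluorescence was scanned after antibody detection of each partner (one per run) and regression-normalized.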

[2] = tested on: RARg:RXRa (NR concentration 270 nM, RXRa partner concentration 90 nM)
Summary of the method: as §1

[3] = tested on: RARg homodimer (NR concentration 270 nM)
Summary of the method: as §1

[4] = tested on: RXRa DBDmut IVT, anti-RXR (DBD mutation: RXRa K156A/R161A, NR concentration 90 nM)
Summary of the method: as §1

[5] = tested on: RXRa homodimer (NR concentration 180 nM)
Summary of the method: as §1

[6] = tested on: THRa:RXRa (NR concentration 90 nM, RXRa partner concentration 90 nM)
Summary of the method: as §1

[7] = tested on: THRa homodimer (NR concentration 90 nM)
Summary of the method: as §1

[8] = tested on: VDR homodimer (NR concentration 270 nM)
Summary of the method: as §1

| Sequence | PBM binding z-score [1] | PBM binding z-score [2] | PBM binding z-score [3] | PBM binding z-score [4] | PBM binding z-score [5] | PBM binding z-score [6] | PBM binding z-score [7] | PBM binding z-score [8] |
| --- | --- | --- | --- | --- | --- | --- | --- | --- |
| GCATATAGGTAAGACAAGGTGAAAGTCCGATTGT | 0.617 | 0.376 | 0.405 | 0.267 | 0.545 | 3.81 | 0.676 | -0.12 |
| AATACTGGGTCATCGTAGGCCAGAGTACGCACAG | 3.24 | 3.52 | 3.91 | 0.934 | 3.11 | 3.85 | 0.749 | 1 |
| ATCTCTAGGTAACAATTTCAGTGAAAGAGAGGAC | 0.316 | 0.547 | 0.814 | 0.235 | 0.51 | 1.06 | 0.784 | 0.542 |
| CGTCCAAGGTCAATGCTAGTTCAGTGAAAGCATT | 4.24 | 6.18 | 6.17 | 3.83 | 4.84 | 3.91 | 2.17 | 3.28 |
| ATATGTCGGTTATCGGGTCATTCAGTTTGCGCAT | 2.64 | 2.72 | 2.04 | 1.42 | 2.51 | 3.14 | 2.54 | 3.21 |
| GCTAGTTGGTCAGTAAAAGTTCACACACCGGTCG | 3.69 | 3.04 | 2.42 | 1.07 | 1.82 | 1.46 | 0.436 | 2.91 |
| TCTTGGAGATCAGCAGGTTAAGAAAGCTGGCCAA | -0.0506 | -0.0345 | -0.56 | 0.285 | 0.182 | 0.0283 | -0.695 | -0.225 |
| CCTGCTAGGTCAATGGACAGCTAAAGCAGCTCGC | 2.51 | 3.34 | 4.17 | 1.5 | 1.8 | 1.95 | 0.0455 | 0.153 |
| ACTAATAGTTGACTTAGGGCAACCGATACGACGC | 0.958 | 0.412 | 0.996 | 0.674 | 0.408 | 1.6 | 0.383 | 0.15 |
| TCTTGTAGATCAAGCATGTTAAGAAAGCCTGAGT | -0.365 | -0.147 | -0.0954 | 0.943 | 0.122 | -0.0977 | -0.856 | 0.128 |
| GGAACGAGGGCAAGGTGATAGCAGAGTTTGATGG | 2.04 | 1.26 | 2.2 | 1.62 | 0.928 | 1.89 | 0.882 | 2.05 |
| CGAGCTAGGTCATCCAGGACAGTGAATACATTGA | 3.01 | 3.93 | 4.72 | 1.97 | 2.89 | 3.48 | 1.79 | 1.91 |
| TCTATTAGTTGATTAGGGCACCCGAAACAGCGGA | 0.537 | 0.623 | 0.797 | 1.22 | 0.445 | 0.654 | 0.582 | 0.203 |
| TCTGCTCGGTCAGTTGGTCAGCTAACGAGCTGCC | 1.35 | 0.987 | 1.71 | -0.175 | -0.299 | -0.381 | -0.999 | -0.918 |
| TTACCAAGTTGAGCTGAGGTCGTTGATCCAACTC | 0.944 | 0.311 | 0.0622 | 0.245 | 0.839 | 4.34 | 1.77 | 2.04 |
| CCTTACGGGTCACTGACAGTTTATAGCATTTGGA | 3.2 | 5.31 | 4.77 | 2.11 | 5.48 | 2.74 | 0.505 | 1.42 |
| ACTAGTTGGTCAGCGGAGGTCACACACAATTCGG | 4.09 | 3.96 | 4.21 | 0.9 | 3.77 | 4.32 | 2.89 | 3.02 |
| CCTACTGGGCCATCAGGTCATTGAGATCAACGTT | 2.68 | 2.15 | 2.06 | 0.124 | 1.43 | 3.28 | 2.88 | 1.89 |
| ACTTACGGGTCAACGAGGTTATGGCACGCGTATA | 3.9 | 5.75 | 5.68 | 2.65 | 6.57 | 4.04 | 1.32 | 3.94 |
| CCTAATGGGCCAAAGGTCATTGATTCCAATGCTC | 4.39 | 5.84 | 5.06 | 1.72 | 7.11 | 3.26 | 0.623 | 1.9 |
| GCGAGTTGGTCAGTAAAAGGTCACACACCGGTCG | 5.05 | 5.52 | 4.95 | 1.34 | 5.54 | 3.47 | 1.74 | 2.27 |
| ATCGAAAGGTCGACGAGGTAAGTATACACCGTTT | 2.39 | 3.89 | 3.66 | 1.2 | 4.03 | 3.14 | 0.239 | 0.679 |
| TATGCTAGGTCAACGATGGTCAGCTAATCTGCTA | 3.36 | 4.02 | 4.8 | 0.79 | 2.62 | 3.24 | 0.639 | -0.267 |
| CTACCGAGGTGAACAAGGTCGTTGATTACTATTC | 2.25 | 2.19 | 1.74 | 1.74 | 2.4 | 3.6 | 2.43 | 3.13 |
| CCTGCTAGGTCAATGGCCAGCTAAAGCAGCTCGC | 2.64 | 3.43 | 3.65 | 1.05 | 1.79 | 1.98 | 0.178 | -0.525 |
| CGTCCAAGGTCAGAGAGGTCAGGGAATGCCGAGT | 5.34 | 6.59 | 7.38 | 3.45 | 6.19 | 4.47 | 3.11 | 4.88 |
| AGTCAAAGATCATCTAGGTAACGTAAGATATGCT | -0.47 | 0.163 | 0.343 | -0.336 | 0.746 | 1.07 | -0.24 | -0.621 |
| CCTAGTTGGTCAAGGACACACACGCTATAGGTAC | 1.47 | 1.19 | 1.81 | 0.547 | 0.578 | 2.95 | 2.82 | 1.33 |
